Results filed as inconclusive are left out. Unmarked numbers belong to inactive results. The source made the active and inactive calls. Unless noted, the call rests on the fitted dose curve; in most records, active means well fitted curve in the direction sought with a large enough effect in the repeat runs; inconclusive means weak or mixed curves; inactive means no such curve, though single readings can be large; an effect the other way counts as inactive or inconclusive. Non-standard residues stand in square brackets, D forms with d. Residues, ends and D or L forms follow the SMILES beside them. pGlu = O=C1CC[C@@H](C(=O)O)N1

The nature of experiment [1]: qHTS assay to identify aromatase inhibitors - cell viability counter screen (AID 743084).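 Further: cells stimulated with testosterone during compound exposure; nearly all actives have a fitted effect of over 55% in size.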 A general note: Quantitative high-throughput screening tests each substance at several concentrations.
Experiment [2] in a line: qHTS assay to identify small molecule that activate the aryl hydrocarbon receptor (AhR) signaling pathway - cell viability counter screen (AID 743086).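 Further: HepG2 liver cells carrying the AhR DRE luciferase reporter; series mostly up to about 70 µM; nearly all actives have a fitted effect of over 45% in size.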 In outline:
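HepG2-AhR-luc (HG2L7.5c1) cells, 4000/well, were preincubated 5 h at 37C, exposed to compound in qHTS format for 24 hr at 37C, then given CellTiter-Fluor for 30 min; viability was read as fluorescence in the reporter wells.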

For experiment [3], the target named is Peroxisome proliferator-activated receptor gamma (Homo sapiens) (UniProt P37231). The experiment can be described thus: qHTS assay to identify small molecule agonists of the peroxisome proliferator-activated receptor gamma (PPARg) signaling pathway (AID 743094; active means well fitted activation curve with a large enough effect in the signal ratio in the repeat runs, not every such curve was filed as active; the % refers to the signal ratio). In outline:
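Agonist activity was taken from a beta-lactamase reporter (FRET substrate, 1 h at room temperature) in HEK293H cells carrying a PPARg UAS-bla construct. Compounds in DMSO were incubated 17 h at 37C after a 5 h cell pre-incubation.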

Experiment [4] can be described thus: qHTS assay to identify small molecule phospholipidosis (PLD) inducers (AID 1259344; active means well fitted curve in the direction sought with a large enough effect; an effect the other way counts as inactive or inconclusive). A digest of the protocol:
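After 4 h attachment on collagen I, HepG2 cells were dosed with compound alongside LipidTOX Red, kept 24 h at 37 C, fixed, and imaged for lamellar phospholipid pits.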

Experiment [5] concerns the target Nuclear receptor subfamily 1 group I member 2 (Rattus norvegicus) (UniProt Q9R1A7). The experiment can be described thus: Rat pregnane X receptor (rPXR) activation by small molecules, qHTS assay (AID 1346983). Further: nearly all actives have a fitted effect of over 20% in size. Further: potency means the concentration at half of the fitted maximal effect. Particulars: rPXR luciferase reporter cells, One-Glo luminescence, 24 h; max activation: active compounds read high. A digest of the protocol:
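Cell-based rPXR luciferase reporter assay, 2,000 cells per well, rested 5hr at 37 C before compound addition in DMSO, then 24 hr at 37 C. One-Glo reagent was added and luminescence read after 30 min at room temperature.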

Experiment [6] addresses Nuclear receptor subfamily 1 group I member 2 (Homo sapiens) (UniProt O75469). As to the kind of experiment: CYP3A4 induction through human pregnane X receptor (PXR) by small molecules, qHTS assay (AID 1346984). Further: nearly all actives have a fitted effect of over 40% in size. Further: potency means the concentration at half of the fitted maximal effect. A digest of the protocol: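 Read-out is luminescence after One-Glo addition, following a 3 hr, 37C incubation with Luciferin-IPA CYP3A4 substrate (3uM final). Before that, compounds were on DPX-2 cells (HepG2 co-transfected with PXR element plus CYP3A4-promoter luciferase) for 24 hr at 37C.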

The target is the same in experiment [7]. The experiment can be described thus: Human pregnane X receptor (PXR) activation by small molecules, qHTS assay (AID 1346985). Further: nearly all actives have a fitted effect of over 40% in size. Further: potency means the concentration at half of the fitted maximal effect. A digest of the protocol:
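DPX-2 cells (HepG2 co-transfected with a PXR response element and a CYP3A4-promoter luciferase construct) were seeded at 2,000 per well, rested 5 hr at 37C, then exposed to DMSO-dissolved compounds for 24 hr. Activation was read as luciferase luminescence.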

The target of experiment [8] is Aryl hydrocarbon receptor (Homo sapiens) (UniProt P35869). The experiment can be described thus: qHTS assay to identify small molecule that activate the aryl hydrocarbon receptor (AhR) signaling pathway (AID 743085). Further: nearly all actives have a fitted effect of over 15% in size. Further: potency means the concentration at half of the fitted maximal effect.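 On activation: HG2L7.5c1 human HepG2 liver cells with stably integrated DRE-driven firefly reporter; series mostly up to about 70 µM.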 A digest of the protocol: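 Stably transfected human liver carcinoma cells (HG2L7.5c1; 20 DRE-firefly luciferase) were incubated 5 h, dosed, and kept 24 h at 37C. Agonism was scored from increased luciferase luminescence.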
On the % scale 0 is the no-effect control and ±100 the full control effect.

Aryl hydrocarbon receptor (Homo sapiens), sequence (P35869 whole entry, looked up): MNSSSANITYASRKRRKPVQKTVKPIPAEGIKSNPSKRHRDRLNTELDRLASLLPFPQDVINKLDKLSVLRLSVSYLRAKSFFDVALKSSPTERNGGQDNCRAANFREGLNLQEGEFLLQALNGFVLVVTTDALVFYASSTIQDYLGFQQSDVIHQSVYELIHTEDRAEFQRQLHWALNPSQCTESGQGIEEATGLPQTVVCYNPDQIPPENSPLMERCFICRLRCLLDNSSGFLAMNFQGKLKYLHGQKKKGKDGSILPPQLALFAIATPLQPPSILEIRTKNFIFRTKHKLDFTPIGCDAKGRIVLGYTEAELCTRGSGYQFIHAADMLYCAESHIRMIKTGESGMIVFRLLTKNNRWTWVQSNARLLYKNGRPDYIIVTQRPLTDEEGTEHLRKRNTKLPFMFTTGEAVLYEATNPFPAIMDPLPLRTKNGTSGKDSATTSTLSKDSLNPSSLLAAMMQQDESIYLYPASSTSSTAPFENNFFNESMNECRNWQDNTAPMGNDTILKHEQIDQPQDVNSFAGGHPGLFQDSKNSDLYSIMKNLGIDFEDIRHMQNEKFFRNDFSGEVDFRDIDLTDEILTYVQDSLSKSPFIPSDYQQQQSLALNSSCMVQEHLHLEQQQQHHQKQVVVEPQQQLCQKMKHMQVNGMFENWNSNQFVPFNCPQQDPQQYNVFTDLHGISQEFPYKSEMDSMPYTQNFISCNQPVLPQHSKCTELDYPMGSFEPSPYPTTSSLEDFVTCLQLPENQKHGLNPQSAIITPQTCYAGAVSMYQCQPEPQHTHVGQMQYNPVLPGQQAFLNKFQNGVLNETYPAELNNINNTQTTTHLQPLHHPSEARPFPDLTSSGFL
Nuclear receptor subfamily 1 group I member 2 (Rattus norvegicus), sequence (Q9R1A7 whole entry, looked up): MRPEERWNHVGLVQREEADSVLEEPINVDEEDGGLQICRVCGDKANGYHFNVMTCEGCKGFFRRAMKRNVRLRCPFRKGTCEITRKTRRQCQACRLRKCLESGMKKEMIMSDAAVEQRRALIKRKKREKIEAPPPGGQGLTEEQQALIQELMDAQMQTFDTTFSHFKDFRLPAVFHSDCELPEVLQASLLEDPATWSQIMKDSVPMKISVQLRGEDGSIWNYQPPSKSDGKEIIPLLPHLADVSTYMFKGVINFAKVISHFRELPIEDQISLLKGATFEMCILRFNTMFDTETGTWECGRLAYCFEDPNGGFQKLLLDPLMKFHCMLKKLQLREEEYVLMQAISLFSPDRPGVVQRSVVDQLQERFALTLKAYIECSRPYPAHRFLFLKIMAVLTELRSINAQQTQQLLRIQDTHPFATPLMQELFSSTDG
Peroxisome proliferator-activated receptor gamma (Homo sapiens), sequence (P37231 whole entry, looked up): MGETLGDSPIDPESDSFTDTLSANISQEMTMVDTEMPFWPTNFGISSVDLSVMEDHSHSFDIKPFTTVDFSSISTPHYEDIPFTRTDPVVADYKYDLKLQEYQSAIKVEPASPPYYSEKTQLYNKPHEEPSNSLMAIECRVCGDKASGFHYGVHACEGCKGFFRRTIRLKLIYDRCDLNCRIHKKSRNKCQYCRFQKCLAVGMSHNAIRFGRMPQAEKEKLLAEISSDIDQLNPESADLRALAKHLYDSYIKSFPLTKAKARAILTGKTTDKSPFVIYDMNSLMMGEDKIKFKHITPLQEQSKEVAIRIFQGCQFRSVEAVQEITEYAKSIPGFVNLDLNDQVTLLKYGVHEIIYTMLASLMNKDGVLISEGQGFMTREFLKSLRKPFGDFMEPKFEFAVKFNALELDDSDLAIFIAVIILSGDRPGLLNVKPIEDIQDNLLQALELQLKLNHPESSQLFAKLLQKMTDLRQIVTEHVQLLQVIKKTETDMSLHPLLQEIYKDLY

Consider `CCCc1nc(C(C)(C)O)c(C(=O)OCc2oc(=O)oc2C)n1Cc1ccc(-c2ccccc2-c2nn[nH]n2)cc1`, for which the Potency entry in experiment [1], in experiment [2], in experiment [3], in experiment [4], in experiment [6] and in experiment [7] was “inactive” each time. The max activation in experiment [5] was -4.8%.

Consider `CCCCCCCCCCCC(=O)OC[C@@H](O)C1OC[C@H](O)[C@H]1O` (stereo not given in full), for which the Potency entry in experiment [1], in experiment [3], in experiment [4], in experiment [6] and in experiment [7] was “inactive” each time. In experiment [5], the max activation is -2.81%.

With `CC(=O)N[C@@H]1C(O[C@H]2O[C@H](C(=O)O)C(O)[C@H](O)[C@H]2O)[C@H](O)[C@@H](CO)O[C@H]1O[C@@H]1C(C(=O)O)O[C@@H](O[C@H]2[C@H](O)[C@@H](CO)OC(O)[C@@H]2NC(C)=O)[C@H](O)[C@H]1O` (stereo not given in full), the Potency entry in experiment [1], in experiment [2], in experiment [3], in experiment [4], in experiment [6] and in experiment [7] was “inactive” each time. Moreover, in experiment [5], the max activation was -1.09%.

As to `NC(N)=NCC1COc2ccccc2O1` (stereo not given), the Potency result in experiment [1], in experiment [2], in experiment [3], in experiment [4], in experiment [6] and in experiment [7] was “inactive” each time. For the same molecule, the max activation in experiment [5] was -4.35%.

`CC[C@H](C)[C@H](NC(=O)[C@H](Cc1ccccc1)NC(=O)[C@H](C)NC(=O)[C@H](CC(=O)O)NC(=O)[C@H](CCCCN)NC(=O)[C@H](CO)NC(=O)[C@@H]1CCCN1C(=O)[C@@H]1CCC(=O)N1)C(=O)NCC(=O)N[C@@H](CC(C)C)C(=O)N[C@@H](CCSC)C(N)=O` ([pGlu]PSKDAFIGLM-NH2): the Potency entry in experiment [1], in experiment [2], in experiment [3], in experiment [4], in experiment [6] and in experiment [7] was “inactive” throughout. For the same molecule, the max activation in experiment [5] is -3.14%.

In the case of `COc1ccc2cc([C@H](C)CO)ccc2c1`, the Potency entry in experiment [1], in experiment [2], in experiment [3], in experiment [4], in experiment [6] and in experiment [7] was “inactive” in each case. Besides, the max activation in experiment [5] is -2.68%.

Take `O=C(NNCS(=O)(=O)O)c1ccncc1`: the Potency result in experiment [1], in experiment [2], in experiment [3], in experiment [4], in experiment [6] and in experiment [7] was “inactive” in each case. Also, the max activation in experiment [5] was -0.625%.

For `O=C1NC(=O)[C@H]2[C@@H]1[C@@H]1C=C[C@H]2C1`, the Potency result in experiment [1], in experiment [2], in experiment [3], in experiment [4], in experiment [6] and in experiment [7] was “inactive” each time. Besides, the max activation in experiment [5] is -2.18%.

For `C[Se]CCC(N)C(=O)O` (stereo not given), the Potency result in experiment [1], in experiment [2], in experiment [3], in experiment [4], in experiment [6] and in experiment [7] was “inactive” each time. For the same molecule, the max activation in experiment [5] was -0.898%.

Regarding `CCCCCCCCCCCCCCCCCC(=O)OC[C@@H](O)[C@H]1OC[C@H](O)[C@H]1O`, the Potency entry in experiment [1], in experiment [2], in experiment [3], in experiment [4], in experiment [6] and in experiment [7] was “inactive” each time. In addition, the max activation in experiment [5] was -0.713%.

For `C[C@@H]1C[C@H]2[C@@H]3CCC4=CC(=O)C=C[C@]4(C)[C@@]3(F)[C@@H](O)C[C@]2(C)[C@@]1(O)C(=O)COC(=O)c1cccc(S(=O)(=O)O)c1`, the Potency entry in experiment [1], in experiment [2], in experiment [3], in experiment [4], in experiment [6] and in experiment [7] was “inactive” in each case. Moreover, the Potency in experiment [5] was 10 µM (active).

On to `CCN(CC)CCC(=O)N1c2ccccc2Sc2ccc(Cl)cc21`, for which the Potency entry in experiment [1], in experiment [3] and in experiment [4] was “inactive” each time. The max activation in experiment [5] is 3.32%. Moreover, the Potency in experiment [6] and in experiment [7] was 14.1 µM (active) in each case.

For the molecule `O=C(OCc1ccccc1)c1cccnc1`, the Potency result in experiment [1], in experiment [2], in experiment [3], in experiment [4], in experiment [6] and in experiment [7] was “inactive” in each case. In addition, in experiment [5], the max activation is 6.76%.

`Cc1cc2nc3c(=O)[nH]c(=O)nc-3n(C[C@H](O)[C@H](O)[C@H](O)COP(=O)(O)OP(=O)(O)OC[C@H]3O[C@@H](n4cnc5c(N)ncnc54)[C@H](O)[C@@H]3O)c2cc1C`: the Potency entry in experiment [8], in experiment [4], in experiment [6] and in experiment [7] was “inactive” in each case. In experiment [5], the max activation was -0.0695%.

Turning to `O=[n+]1ccn([O-])c2ccccc21`, the Potency entry in experiment [2], in experiment [4] and in experiment [6] was “inactive” throughout. In experiment [5], the max activation was -1.36%.

For the molecule `CCCC(=O)Nc1c(I)cc(I)c(CC(CC)C(=O)O)c1I` (stereo not given), the Potency result in experiment [3] and in experiment [4] was “inactive” in each case. Further, the max activation in experiment [5] is -4.56%. The Potency in experiment [6] is 22.4 µM (active).

In the case of `CC1(C)[C@@H]2CC[C@@]1(C)[C@H](OC(=O)CSC#N)C2`, the Potency entry in experiment [1], in experiment [8], in experiment [2], in experiment [3], in experiment [4] and in experiment [6] was “inactive” in each case. The max activation in experiment [5] was 7.49%.

For the molecule `CC(=O)Nc1ccc(NC(=S)NC(=O)c2ccc(C(C)(C)C)cc2)cc1`, the Potency result in experiment [1], in experiment [2], in experiment [3], in experiment [4] and in experiment [6] was “inactive” in each case. For the same molecule, the Potency in experiment [8] was 1.5 µM (active). The max activation in experiment [5] is -2.69%.

As for `CC1CC(OC(=O)C(O)c2ccccc2)CC(C)(C)C1` (stereo not given), the Potency result in experiment [2], in experiment [3], in experiment [4] and in experiment [6] was “inactive” throughout. Further, the max activation in experiment [5] is -1.68%.

In the case of `CCCCCc1ccc(C)cc1O`, the Potency result in experiment [1], in experiment [2], in experiment [3], in experiment [4] and in experiment [6] was “inactive” throughout. Further, in experiment [5], the max activation is 4.82%.

For the molecule `CC1CCC(NC(=O)N(CCCl)N=O)CC1` (stereo not given), the Potency result in experiment [1], in experiment [2], in experiment [3], in experiment [4] and in experiment [6] was “inactive” throughout. In addition, the Potency in experiment [5] is 5.01 µM (active).

On to `Cc1cc(C)c(NC(=O)C[C@H](CC(=O)O)c2cccc3ccccc23)c(C(=O)N2CCC3(CCCC3)CC2)c1`, for which the Potency result in experiment [1], in experiment [8], in experiment [2], in experiment [3], in experiment [4] and in experiment [6] was “inactive” throughout. Also, in experiment [5], the max activation was 1.3%.

The values are drawn from PubChem BioAssay (Tox21).
